Screening data from PubChem.
An excerpt weighted towards active compounds, which were near 0.83% of everything screened.
S1P3 antag-1: S1P3 receptor antagonists, primary screen, cell-based | Sphingosine 1-phosphate receptor 3 (Homo sapiens), Q99500 | CHO S1P3 NFAT-BLA reporter, FRET fluorescence, antagonist mode | inhibition, % at 4.98 µM | hit rate 0.27% among 170,000 | AID 485, 2006;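 active = inhibition above the plate cutoff, the mean inhibition of test wells on that plate plus 3 SD, cut at about 28% in these data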;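 note: cells challenged with S1P at its EC80 of 0.8 µM; blue over green emission ratio from cleaved BLA substrate after 4 h stimulation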
Hsp70 act: Hsp70 transcriptional activators, primary screen, cell-based, HeLa, Hsp70 promoter luciferase, luminescence, 10 µM; activation, % at 10 µM; HeLa Hsp70 promoter luciferase reporter; scaled: vehicle 0, proteasome-inhibitor control 100%; hit rate 0.04% among 200,000; AID 1203, 2008;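 active = activation above the mean across all tested compounds plus 3 SD, cutoff set per campaign, cut at about 5.5% in these data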
S1P4 agonist: S1P4 receptor agonists, primary screen, cell-based | AID 1509, 2009 | hit rate 0.35% among 220,000 | activation, % at 4.98 µM | Sphingosine 1-phosphate receptor 4 (Homo sapiens), O95977 | S1P4-expressing cell line, agonist reporter assay; in the data active = activation above about 11%
Target sequence (O95977 whole entry, looked up): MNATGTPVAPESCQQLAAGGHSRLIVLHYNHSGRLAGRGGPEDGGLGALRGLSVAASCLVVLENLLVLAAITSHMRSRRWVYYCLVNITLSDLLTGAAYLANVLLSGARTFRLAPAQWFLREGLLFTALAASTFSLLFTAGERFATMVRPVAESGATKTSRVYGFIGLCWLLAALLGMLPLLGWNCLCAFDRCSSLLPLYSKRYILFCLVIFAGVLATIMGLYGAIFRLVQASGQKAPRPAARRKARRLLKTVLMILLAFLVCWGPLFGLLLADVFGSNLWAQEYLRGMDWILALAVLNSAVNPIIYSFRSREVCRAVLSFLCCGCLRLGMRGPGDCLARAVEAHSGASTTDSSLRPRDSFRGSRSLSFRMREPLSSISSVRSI
S1P4 antagonist: S1P4 receptor antagonists, primary screen, cell-based. inhibition, % at 4.98 µM. S1P4-expressing cells, antagonist mode, reporter read-out. Sphingosine 1-phosphate receptor 4 (Homo sapiens), O95977. hit rate 0.26% among 220,000; in the data active = inhibition above about 29%
Pf gamet viab: late stage P. falciparum gametocyte viability inhibitors, primary screen, ATP luminescence, HTS; P. falciparum stage V gametocytes, 24 h; inhibition, % at 10.9 µM; hit rate 0.065% among 150,000; AID 743093, 2013;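 active = inhibition above the mean plus 3 SD of compounds within the control limits, set per campaign, cut at about 38% in these data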
S1P3 antag-2: S1P3 receptor antagonists, retest, confirmation, cell-based | CHO S1P3 NFAT-BLA reporter, FRET, antagonist mode | inhibition, % at 4.98 µM | shares compounds with S1P3 antag-1 | hit rate 30% among 240;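 active = inhibition above the hit threshold that was computed for the earlier primary screen, cut at about 30% in these data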
Hsp70 act DR: Hsp70 transcriptional activators, dose response, cell-based, HeLa, Hsp70 promoter luciferase, luminescence, triplicate | shares compounds with Hsp70 act | HeLa hsp70.1pr-luc reporter | calls only at 99 µM | hit rate 10% among 70;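 active = over 50% activation at some tested dose; inactive = under 50% activation at every tested dose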
S1P4 agonist cf: S1P4 receptor agonists, retest, confirmation, cell-based, high throughput | shares compounds with S1P4 agonist | S1P4 agonist cell-based reporter assay | activation, % at 4.98 µM | hit rate 7% among 740; in the data active = activation above about 12%
S1P1 agonist: S1P1 receptor agonists, human, counter-screen for S1P4 agonist project, cell-based. shares compounds with S1P4 agonist. S1P1 agonist cell-based assay, activation. activation, % at 4.98 µM. hit rate 4% among 740; in the data active = activation above about 21%
S1P4 antag cf: S1P4 receptor antagonists, human, confirmation, cell-based. shares compounds with S1P4 antagonist. S1P4-expressing cell line, antagonist mode, reporter read-out. inhibition, % at 4.98 µM. hit rate 71% among 520. AID 1524, 2009; in the data active = inhibition above about 30%
S1P1 antag: S1P1 receptor antagonists, human, counter-screen for S1P4 antagonist project, cell-based | hit rate 37% among 520 | inhibition, % at 4.98 µM | AID 1564, 2009 | shares compounds with S1P4 antagonist | cell-based S1P1 antagonist counterscreen, inhibition; in the data active = inhibition above about 40%;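 note: receptor stimulated with S1P near its EC80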
A number is an active result; i = inactive; nt = no result shown.

SMILES	S1P3 antag-1	Hsp70 act	S1P4 agonist	S1P4 antagonist	Pf gamet viab	others
COC(=O)C1=C(c2cccc(OCc3ccccc3)c2)C[C@@H]2CC[C@H]1N2C(=O)NCc1cc(C)oc1C(F)(F)F	nt	nt	nt	nt	i
CCNC(=O)NC(=O)C(C)OC(=O)c1c(C)nn(Cc2ccccc2Cl)c1Cl (stereo not given)	i	i	31	i	i	S1P4 agonist cf=43;S1P1 agonist=i
CNc1cc(Cl)c2nonc2c1[N+](=O)[O-]	i	18	i	74	nt	Hsp70 act DR=i;S1P4 antag cf=114;S1P1 antag=i
Cc1nn(Cc2ccccc2Cl)c(Cl)c1C(=O)OCC(=O)NCc1ccco1	i	i	i	i	nt
CC(C)[C@]12O[C@H]1[C@@H]1O[C@]13[C@]1(O[C@H]1C[C@H]1C4=C(CC[C@@]13C)C(=O)OC4)[C@@H]2O	105	i	i	107	nt
COC(=O)C1=C(c2ccc(OC(F)(F)F)cc2)C[C@@H]2CC[C@H]1N2C(=O)N1CCCCC1	nt	nt	nt	nt	i
CN1C(=O)CN=C(c2ccccc2)c2cc([N+](=O)[O-])ccc21	i	i	i	i	nt
O=C1C(=O)c2ccccc2-c2ccccc21	nt	i	i	99	nt	S1P4 antag cf=116;S1P1 antag=143
COc1ccc(-c2n(-c3ccccn3)c3ccccc3[n+]2-c2ccccn2)cc1	i	nt	i	33	i	S1P4 antag cf=i;S1P1 antag=i
CC1(C)C[C@H]2C=C(C=O)[C@]3(C=O)C[C@]3(C)[C@H]2C1	i	i	i	70	nt	S1P4 antag cf=115;S1P1 antag=118
COc1ccc(CC2C(=O)NC(=O)N(c3ccccc3)C2=O)c(OC)c1 (stereo not given)	74	i	i	i	i
Cc1nn(CCC#N)c2c1P(=S)(N1CCCC1)OC(c1ccc(F)cc1)=N2 (stereo not given)	74	i	i	i	nt
COc1ccc(CCNCc2ccc(C)s2)cc1OC	i	i	i	i	i
COc1ccc(N=Cc2c(O)n(-c3ccc(C)cc3)c(=O)[nH]c2=O)cc1	30	i	i	i	i	S1P3 antag-2=i
Cc1ccccc1CCNCc1cc2cccc(C)c2[nH]c1=O	nt	nt	nt	nt	i
COC(=O)C1CN(C#N)N(c2ccc(Cl)cc2)C12c1ccccc1-c1ccccc12 (stereo not given)	nt	6.6	i	66	nt	Hsp70 act DR=i;S1P4 antag cf=121;S1P1 antag=94
Cc1nc2c(=O)n(C)c(=O)nc-2n(C)n1	nt	i	i	97	i
CC(C)c1oc(=O)cc2c1[C@@H](O)[C@H]1OC(=O)[C@@]3(C)C[C@@H](O)[C@@H](O)[C@@]2(C)C13 (stereo not given in full)	i	i	i	i	i
CCNC(=O)NC(=O)C(C)OC(=O)c1c(C)nn(Cc2ccccc2)c1Cl (stereo not given)	i	i	31	i	i	S1P4 agonist cf=53;S1P1 agonist=i
COC(=O)C1=C(c2ccc(OC(F)(F)F)cc2)C[C@@H]2CC[C@H]1N2C(=O)NC(C)C	nt	nt	nt	nt	i
Cc1c(C(=O)Nc2ccccc2)cc(-c2ccccc2)n1CCCN1CCOCC1	i	nt	i	34	i	S1P4 antag cf=i;S1P1 antag=i
CC1Oc2cc3c(-c4c(O)cc(O)c5c(O)c6c(cc45)OC(C)C(C)C6=O)c(O)cc(O)c3c(O)c2C(=O)C1C (stereo not given)	43	nt	i	i	nt
Cc1nn(Cc2ccccc2)c(Cl)c1C(=O)Nc1ccc(OC(F)(F)F)cc1	i	i	i	i	i
Cc1ccc(C(=O)NC(O)C(Cl)(Cl)Cl)cc1 (stereo not given)	i	i	i	i	i
COc1ccc(-c2nc3ccccc3c(=O)n2-c2ccc(OC)cc2)cc1	i	i	i	i	i
SMILES	S1P3 antag-1	Hsp70 act	S1P4 agonist	S1P4 antagonist	Pf gamet viab	others
COC(=O)C1=C(c2ccc(F)cc2F)C[C@@H]2CC[C@H]1N2C	nt	nt	nt	nt	i
C=C1[C@@H](C)[C@H]2[C@H](Cc3ccccc3)NC(=O)[C@]23OC(=O)/C=C/[C@H](O)CCC[C@@H](C)C/C=C/[C@H]3[C@@H]1O	i	i	i	44	nt	S1P4 antag cf=51;S1P1 antag=43
COC(=O)C1=C(c2ccc(-c3ccccc3)c(F)c2)C[C@@H]2CC[C@H]1N2C(=O)NC1Cc2ccccc2C1	nt	nt	nt	nt	i
Cc1cc([N+](=O)[O-])c(Cl)cc1NC(=O)C(C)C	i	i	i	i	nt
CCn1nc(-c2ccccc2)nc2c(=O)n(C)c(=O)nc1-2	103	i	i	i	nt
COC(=O)C1=C(c2ccc3ccccc3c2)C[C@@H]2CC[C@H]1N2C(=O)N1CCCCC1	nt	nt	nt	nt	i
Cc1cc([N+](=O)[O-])c2ccccc2[n+]1[O-]	i	nt	i	79	nt	S1P4 antag cf=114;S1P1 antag=112
Cc1ccccc1-[n+]1c(-c2ccccc2)cc(-c2ccccc2)cc1-c1ccccc1	nt	nt	nt	nt	i
COC(=O)C1=C(c2c(C)noc2C)C[C@@H]2CC[C@H]1N2C(=O)NCC1CC1	nt	nt	nt	nt	i
C[C@H]1CCC/C=C/C2C[C@H](O)CC2[C@H](O)/C=C/C(=O)O1 (stereo not given in full)	46	i	i	51	nt	S1P3 antag-2=i;S1P4 antag cf=97;S1P1 antag=i
CCC(=NCC1CCCO1)c1c(O)n(-c2ccccc2C)c(=O)[nH]c1=O (stereo not given)	i	nt	93	i	i	S1P4 agonist cf=i;S1P1 agonist=i
COc1ccc(C(=O)O/N=C(/C(N)=O)P(=O)(OC(C)C)OC(C)C)cc1	i	nt	i	i	i
Cc1ccc(O)c(C(=O)c2cc(C(=O)NCCC(C)C)c(=O)n(CCC(C)C)c2)c1	i	i	15	i	i	S1P4 agonist cf=i;S1P1 agonist=i
COc1ccc(Cc2nccc3cc(OC)c(OC)cc23)cc1OC	29	i	i	i	nt	S1P3 antag-2=i
C1=CC(Cc2cncs2)c2ccccc21 (stereo not given)	nt	nt	nt	nt	i
CCOC(=O)c1c(-n2c(C)cc(/C=C3\C(=O)NC(=O)N(C)C3=O)c2C)sc2c1CCCC2	nt	i	13	i	nt	S1P4 agonist cf=24;S1P1 agonist=i
